# Test results reported in the supplement of paper PMC8728848.
# The full list was thinned out, with the strongest signals kept by preference.
# B1: Tamarinin (protein)
# chain: CDDSARAGNIVVYWGQGGSDNSEGSLKEACKSGHYNMIVLQQLIVYDDGRDPDLNLGAHCSDCTKLEEQIKYCQNKDIKILLQIGQVVPTQEDVKDVTKNLSEYLLKNFFSGKSGPLGEVYLNGIDIASVPEGNNLKFDELVEALNDSSTERRIYLSASPLCVYPDYYLNKAIQTEKLDFLFVQFFYQNPCIYTEGNPENLFEAMKTWTKNVPESMIFMALPATPNLDGYIPPRVLNKEILPAVSEASNFAGVMIFDRYFDRFRKYSSKIK
# Assays:
# Assay in all cases: glycan array binding signal (z-score within array); higher = stronger binding
# Settings in all cases: glycan notation: IUPAC condensed, linker removed
# [1] = molecular target: Fuc(a1-2)Gal(b1-3)GlcNAc(b1-2)Man(a1-3)[Fuc(a1-2)Gal(b1-3)GlcNAc(b1-2)Man(a1-6)]Man(b1-4)GlcNAc(b1-4)GlcNAc
# In short: (§1)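 From the Consortium for Functional Glycomics database, 3228 arrays were curated, keeping only those whose protein sequence was available. Binding is given as a within-array Z-score averaged across arrays sharing a protein sequence and across linkers. Negative Z-scores can be read as non-binding.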
# Fuc(a1-2)Gal(b1-4)Glc6S = molecular target: Fuc(a1-2)Gal(b1-4)Glc6S
# In short: as §1
# [2] = molecular target: Fuc(a1-2)Gal(b1-4)GlcNAc(b1-3)Gal(b1-4)GlcNAc
# In short: as §1
# [3] = molecular target: Fuc(a1-2)Gal(b1-4)GlcNAc(b1-3)GalNAc
# In short: as §1
# [4] = molecular target: Fuc(a1-2)Gal(b1-4)GlcNAc(b1-3)[Fuc(a1-2)Gal(b1-4)GlcNAc(b1-6)]GalNAc
# In short: as §1
# [5] = molecular target: Fuc(a1-2)Gal(b1-4)GlcNAc(b1-3)[Fuc(a1-3)[Gal(b1-4)]GlcNAc(b1-6)]Gal(b1-4)Glc
# In short: as §1
# [6] = molecular target: Fuc(a1-2)Gal6S(b1-3)GlcNAc6S
# In short: as §1
# Fuc(a1-2)Gal6S(b1-4)Glc = molecular target: Fuc(a1-2)Gal6S(b1-4)Glc
# In short: as §1
# Fuc(a1-2)[Gal(a1-3)]Gal = molecular target: Fuc(a1-2)[Gal(a1-3)]Gal
# In short: as §1
# [7] = molecular target: Fuc(a1-2)[GalNAc(a1-3)]Gal
# In short: as §1
# [8] = molecular target: Fuc(a1-2)[GalNAc(a1-3)]Gal(b1-3)GalNAc(a1-3)[Fuc(a1-2)]Gal(b1-4)GlcNAc
# In short: as §1
# [9] = molecular target: Fuc(a1-3)[Gal(b1-4)]GlcNAc(b1-3)Gal(b1-3)[Fuc(a1-4)]GlcNAc
# In short: as §1
# [10] = molecular target: Fuc(a1-3)[Gal(b1-4)]GlcNAc(b1-3)Gal(b1-4)[Fuc(a1-3)]GlcNAc
# In short: as §1
# [11] = molecular target: Fuc(a1-3)[Gal(b1-4)]GlcNAc(b1-6)GalNAc
# In short: as §1
# [12] = molecular target: Fuc(a1-3)[GalNAc(b1-4)]GlcNAc
# In short: as §1
# Gal(a1-2)Gal = molecular target: Gal(a1-2)Gal
# In short: as §1
# Gal(a1-3)Gal(b1-3)GlcNAc = molecular target: Gal(a1-3)Gal(b1-3)GlcNAc
# In short: as §1
# Gal(b1-3)Gal(b1-4)GlcNAc = molecular target: Gal(b1-3)Gal(b1-4)GlcNAc
# In short: as §1
# [13] = molecular target: Gal(b1-3)GlcNAc(b1-3)Gal(b1-3)GlcNAc
# In short: as §1
# [14] = molecular target: Gal(b1-3)GlcNAc(b1-3)Gal(b1-4)GlcNAc(b1-3)Gal(b1-4)GlcNAc(b1-2)[Gal(b1-3)GlcNAc(b1-3)Gal(b1-4)GlcNAc(b1-3)Gal(b1-4)GlcNAc(b1-6)]Man(a1-6)[Gal(b1-3)GlcNAc(b1-3)Gal(b1-4)GlcNAc(b1-3)Gal(b1-4)GlcNAc(b1-2)Man(a1-3)]Man(b1-4)GlcNAc(b1-4)[Fuc(a1-6)]GlcNAc
# In short: as §1
# [15] = molecular target: Gal(b1-3)[Fuc(a1-4)]GlcNAc(b1-2)Man
# In short: as §1
# [16] = molecular target: Gal(b1-3)[Fuc(a1-4)]GlcNAc(b1-2)Man(a1-3)[Gal(b1-3)[Fuc(a1-4)]GlcNAc(b1-2)Man(a1-6)]Man(b1-4)GlcNAc(b1-4)[Fuc(a1-6)]GlcNAc
# In short: as §1
# [17] = molecular target: Gal(b1-3)[Fuc(a1-4)]GlcNAc(b1-6)GalNAc
# In short: as §1
# [18] = molecular target: Gal(b1-3)[Neu5Ac(a2-6)]GlcNAc(b1-4)Gal(b1-4)Glc
# In short: as §1
# [19] = molecular target: Gal(b1-3)[Neu5Ac(b2-6)]GalNAc
# In short: as §1
# [20] = molecular target: Gal(b1-4)GlcNAc(b1-3)Gal(b1-4)Glc
# In short: as §1
# [21] = molecular target: Gal(b1-4)GlcNAc(b1-3)Gal(b1-4)GlcNAc(b1-3)Gal(b1-4)GlcNAc(b1-3)Gal(b1-4)GlcNAc(b1-3)Gal(b1-4)GlcNAc(b1-2)Man(a1-3)[Gal(b1-4)GlcNAc(b1-3)Gal(b1-4)GlcNAc(b1-3)Gal(b1-4)GlcNAc(b1-3)Gal(b1-4)GlcNAc(b1-3)Gal(b1-4)GlcNAc(b1-2)Man(a1-6)]Man(b1-4)GlcNAc(b1-4)GlcNAc
# In short: as §1
# [22] = molecular target: Gal3S(b1-4)[Fuc(a1-3)]Glc6S
# In short: as §1
# Gal6S(b1-4)GlcNAc6S = molecular target: Gal6S(b1-4)GlcNAc6S
# In short: as §1
# GalNAc3S(b1-4)GlcNAc = molecular target: GalNAc3S(b1-4)GlcNAc
# In short: as §1
# GalNAc6S(b1-4)GlcNAc = molecular target: GalNAc6S(b1-4)GlcNAc
# In short: as §1
# [23] = molecular target: Glc(a1-4)Glc(a1-4)Glc(a1-4)Glc
# In short: as §1
# Glc(a1-6)Glc(a1-6)Glc = molecular target: Glc(a1-6)Glc(a1-6)Glc
# In short: as §1
# [24] = molecular target: Glc(a1-6)Glc(a1-6)Glc(a1-6)Glc
# In short: as §1
# GlcA(b1-6)Gal = molecular target: GlcA(b1-6)Gal
# In short: as §1
# [25] = molecular target: GlcNAc(b1-3)Gal(b1-4)GlcNAc(b1-3)Gal(b1-4)GlcNAc(b1-3)Gal(b1-4)GlcNAc(b1-3)Gal(b1-4)GlcNAc(b1-2)Man(a1-3)[GlcNAc(b1-3)Gal(b1-4)GlcNAc(b1-3)Gal(b1-4)GlcNAc(b1-3)Gal(b1-4)GlcNAc(b1-3)Gal(b1-4)GlcNAc(b1-2)Man(a1-6)]Man(b1-4)GlcNAc(b1-4)[Fuc(a1-6)]GlcNAc
# In short: as §1
# [26] = molecular target: GlcNAc(b1-3)Gal(b1-4)GlcNAc(b1-3)[GlcNAc(b1-3)Gal(b1-4)GlcNAc(b1-3)]GalNAc
# In short: as §1
# GlcNAc(b1-3)Man = molecular target: GlcNAc(b1-3)Man
# In short: as §1
# [27] = molecular target: Man(a1-2)Man(a1-2)Man(a1-6)[Man(a1-3)]Man
# In short: as §1
# [28] = molecular target: Man(a1-2)Man(a1-6)[Man(a1-3)]Man(a1-6)[Man(a1-2)Man(a1-2)Man(a1-3)]Man
# In short: as §1
# Man(a1-3)[Man(a1-6)]Man = molecular target: Man(a1-3)[Man(a1-6)]Man
# In short: as §1
# [29] = molecular target: Man(a1-3)[Man(a1-6)]Man(a1-6)[Man(a1-2)Man(a1-3)]Man(b1-4)GlcNAc(b1-4)GlcNAc
# In short: as §1
# [30] = molecular target: Neu5Ac(a2-3)Gal(b1-3)[Fuc(a1-4)]GlcNAc(b1-3)Gal(b1-4)[Fuc(a1-3)]GlcNAc
# In short: as §1
# [31] = molecular target: Neu5Ac(a2-3)Gal(b1-4)GlcNAc
# In short: as §1
# [32] = molecular target: Neu5Ac(a2-3)Gal(b1-4)GlcNAc(b1-3)Gal(b1-4)GlcNAc(b1-3)Gal(b1-4)GlcNAc
# In short: as §1
# [33] = molecular target: Neu5Ac(a2-3)Gal6S(b1-4)[Fuc(a1-3)]GlcNAc
# In short: as §1
# [34] = molecular target: Neu5Ac(a2-6)Gal(b1-3)GlcNAc(b1-3)[Gal(b1-4)GlcNAc(b1-6)]Gal(b1-4)Glc
# In short: as §1
# [35] = molecular target: Neu5Ac(a2-6)Gal(b1-4)GlcNAc
# In short: as §1
# [36] = molecular target: Neu5Ac(a2-6)Gal(b1-4)GlcNAc(b1-2)Man(a1-3)[Neu5Ac(a2-6)Gal(b1-4)GlcNAc(b1-2)Man(a1-6)]Man(b1-4)GlcNAc(b1-4)[Fuc(a1-6)]GlcNAc
# In short: as §1
# [37] = molecular target: Neu5Ac(a2-6)Gal(b1-4)GlcNAc(b1-3)GalNAc
# In short: as §1
# [38] = molecular target: Neu5Ac(a2-6)Gal(b1-4)GlcNAc(b1-6)[Gal(b1-3)GlcNAc(b1-3)]Gal(b1-4)Glc
# In short: as §1
# [39] = molecular target: Neu5Ac(a2-8)Neu5Ac(a2-3)Gal(b1-4)Glc
# In short: as §1
# [40] = molecular target: Neu5Gc(a2-3)Gal(b1-4)GlcNAc(b1-3)Gal(b1-4)GlcNAc(b1-2)Man(a1-3)[Neu5Gc(a2-3)Gal(b1-4)GlcNAc(b1-3)Gal(b1-4)GlcNAc(b1-2)Man(a1-6)]Man(b1-4)GlcNAc(b1-4)GlcNAc
# In short: as §1
# [41] = molecular target: Neu5Gc(a2-8)Neu5Gc(a2-6)Gal(b1-4)GlcNAc
# In short: as §1
binder,measurement,setting,value
B1,glycan array binding signal (z-score),[1],0.79
same,glycan array binding signal (z-score),Fuc(a1-2)Gal(b1-4)Glc6S,-0.241
same,glycan array binding signal (z-score),[2],-0.361
same,glycan array binding signal (z-score),[3],0.146
same,glycan array binding signal (z-score),[4],4.01
same,glycan array binding signal (z-score),[5],-0.458
same,glycan array binding signal (z-score),[6],4.89
same,glycan array binding signal (z-score),Fuc(a1-2)Gal6S(b1-4)Glc,-0.164
same,glycan array binding signal (z-score),Fuc(a1-2)[Gal(a1-3)]Gal,-0.275
same,glycan array binding signal (z-score),[7],-0.388
same,glycan array binding signal (z-score),[8],-0.292
same,glycan array binding signal (z-score),[9],-0.377
same,glycan array binding signal (z-score),[10],0.223
same,glycan array binding signal (z-score),[11],-0.129
same,glycan array binding signal (z-score),[12],-0.154
same,glycan array binding signal (z-score),Gal(a1-2)Gal,-0.001
same,glycan array binding signal (z-score),Gal(a1-3)Gal(b1-3)GlcNAc,-0.375
same,glycan array binding signal (z-score),Gal(b1-3)Gal(b1-4)GlcNAc,11.2
same,glycan array binding signal (z-score),[13],-0.135
same,glycan array binding signal (z-score),[14],4.61
same,glycan array binding signal (z-score),[15],1.45
same,glycan array binding signal (z-score),[16],3.52
same,glycan array binding signal (z-score),[17],-0.371
same,glycan array binding signal (z-score),[18],2.92
same,glycan array binding signal (z-score),[19],-0.455
same,glycan array binding signal (z-score),[20],0.79
same,glycan array binding signal (z-score),[21],-0.24
same,glycan array binding signal (z-score),[22],-0.238
same,glycan array binding signal (z-score),Gal6S(b1-4)GlcNAc6S,-0.214
same,glycan array binding signal (z-score),GalNAc3S(b1-4)GlcNAc,2.59
same,glycan array binding signal (z-score),GalNAc6S(b1-4)GlcNAc,2.4
same,glycan array binding signal (z-score),[23],-0.232
same,glycan array binding signal (z-score),Glc(a1-6)Glc(a1-6)Glc,-0.034
same,glycan array binding signal (z-score),[24],0.415
same,glycan array binding signal (z-score),GlcA(b1-6)Gal,0.165
same,glycan array binding signal (z-score),[25],-0.061
same,glycan array binding signal (z-score),[26],-0.332
same,glycan array binding signal (z-score),GlcNAc(b1-3)Man,0.095
same,glycan array binding signal (z-score),[27],14.1
same,glycan array binding signal (z-score),[28],-0.298
same,glycan array binding signal (z-score),Man(a1-3)[Man(a1-6)]Man,0.04
same,glycan array binding signal (z-score),[29],-0.295
same,glycan array binding signal (z-score),[30],3.05
same,glycan array binding signal (z-score),[31],-0.352
same,glycan array binding signal (z-score),[32],-0.251
same,glycan array binding signal (z-score),[33],-0.371
same,glycan array binding signal (z-score),[34],-0.386
same,glycan array binding signal (z-score),[35],-0.341
same,glycan array binding signal (z-score),[36],-0.131
same,glycan array binding signal (z-score),[37],5.41
same,glycan array binding signal (z-score),[38],-0.361
same,glycan array binding signal (z-score),[39],-0.395
same,glycan array binding signal (z-score),[40],-0.36
same,glycan array binding signal (z-score),[41],-0.477
